Potency and outcome data for 7 compounds are collected here from PubChem BioAssay (Tox21).

Assay [1] is described as follows: qHTS assay to identify small molecule antagonists of the retinoid acid receptor (RAR) signaling pathway - cell viability counter screen (AID 1159551). Note: nearly all actives have a fitted effect of over 35% in size. Put shortly:
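Viability of C3RL4 cells is quantified from ATP by luminescence after 6 h treatment at 37 C with compounds and 1 uM retinol.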

Assay [2] can be described thus: qHTS assay to identify small molecule agonists of the constitutive androstane receptor (CAR) signaling pathway - cell viability counter screen (AID 1224836). Note: series mostly up to about 92 µM; nearly all actives have a fitted effect of over 45% in size. Put shortly:
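Using CellTiter-Fluor, viability of HepG2 cells harbouring hCAR and CYP2B6-2.2kb was measured following 23 h incubation with a 15-concentration compound series plus PK11195 (0.75 uM final).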
(Quantitative high-throughput screening tests each substance at several concentrations.)

The nature of assay [3]: qHTS assay to identify small molecule antagonists of the constitutive androstane receptor (CAR) signaling pathway - cell viability counter screen (AID 1224837). Note: series mostly up to about 92 µM; nearly all actives have a fitted effect of over 45% in size. Put shortly:
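In quantitative HTS format, compounds at 15 concentrations were applied to HepG2 cells double-transfected with hCAR and CYP2B6-2.2kb under 50 nM CITCO stimulation; live-cell protease activity was read after 23 hr via CellTiter-Fluor.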

A short description of assay [4]: qHTS RealTime-Glo MT Cell Viability Assay in HepG2 cells - 24 hour (AID 1224867). Note: nearly all actives have a fitted effect of over 50% in size. Put shortly:
(§1)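 Real-time, nonlytic viability: 600 HepG2 cells/well mixed with NanoLuc enzyme plus prosubstrate; 5 h settle, compound (DMSO) added by pintool; luminescence monitored over 40 h at 37 C.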

A short description of assay [5]: qHTS RealTime-Glo MT Cell Viability Assay in HEK293 cells - 32 hour (AID 1224868). Note: nearly all actives have a fitted effect of over 50% in size. Note: potency is the fitted concentration of half-maximal effect. The gist of the method: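 Cells + reagent dispensed (600 cells/well, HEK293) → 5 h at 37 C/5% CO2 → 23 nL compound in DMSO pinned → 40 h at 37 C → luminescence read at 0, 8, 16, 24, 32, 40 h.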
Assay [6] is described as follows: A CellTox Green Cytotoxicity Assay to monitor cytotoxicity in HepG2 cells - 40 hour (AID 1224879). Note: nearly all actives have a fitted effect of over 40% in size. Note: potency is the fitted concentration of half-maximal effect. Put shortly:
(§2)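 Fluorescent DNA-binding dye, 600 HepG2 cells/well, 5 h preincubation then compound in DMSO; same plates read at 0–40 h, 37 C.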

Assay [7] is described as follows: A CellTox Green Cytotoxicity Assay to monitor cytotoxicity in HepG2 cells - 32 hour (AID 1224883). Note: nearly all actives have a fitted effect of over 50% in size. Note: potency is the fitted concentration of half-maximal effect. Put shortly: as §2
Assay [8] in a line: A CellTox Green Cytotoxicity Assay to monitor cytotoxicity in HEK293 cells - 8 hour (AID 1224884). Note: nearly all actives have a fitted effect of over 35% in size. Note: potency is the fitted concentration of half-maximal effect. Put shortly: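 Homogeneous no-lysis format: HEK293 cell suspension mixed with CellTox Green reagent, seeded, incubated 5 h at 37 C/5% CO2, then dosed by pintool with compound in DMSO.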
Assay [9] in a line: qHTS RealTime-Glo MT Cell Viability Assay in HepG2 cells - 16 hour (AID 1224885). Note: nearly all actives have a fitted effect of over 50% in size. Put shortly:
as §1

A short description of assay [10]: qHTS assay to identify small molecule agonists of the sonic hedgehog signaling (Shh) pathway - cell viability counter screen (AID 1259366). Note: nearly all actives have a fitted effect of over 50% in size. Note: potency is the fitted concentration of half-maximal effect. The gist of the method: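 Same-well cytotoxicity read. Gli1-Luc reporter 3T3 cells; compounds 24hr, 37C/5% CO2; CellTiter-Fluor fluorescence.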
The nature of assay [11]: qHTS assay to identify small molecule antagonists of the sonic hedgehog signaling (Shh) pathway - cell viability counter screen (AID 1259367). Note: nearly all actives have a fitted effect of over 55% in size. Note: potency is the fitted concentration of half-maximal effect. Put shortly: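 Tox21 library chemicals were tested on a Gli1-Luc NIH/3T3 clone (2,000 cells/well) stimulated by conditioned medium; viability was quantified as fluorescence from CellTiter-Fluor reagent added at 23 hr.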
Assay [12] in a line: qHTS assay to identify small molecule agonists of the estrogen receptor alpha (ER-alpha) signaling pathway in the presence of an antagonist - cell viability counter screen (AID 1259386).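 Note: series mostly up to about 92 µM; cells exposed to compounds for 22 h at 37 °C before the viability read; nearly all actives have a fitted effect of over 30% in size.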 Put shortly:
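Steps: 5-day stripped-FBS culture; seed and incubate 24hr; add ICI-182,780 (10.0nM final); pin 15-point compound titration; incubate 22hr at 37C; add CellTiter-Fluor at 21hr; read fluorescence.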

Assay [13] in a line: qHTS assay to identify small molecule antagonists of the TGF-beta/Smad signaling pathway - cell viability counter screen (AID 1346824). Note: nearly all actives have a fitted effect of over 50% in size. Put shortly:
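SBE-bla HEK 293T cells, incubated overnight, then compound plus 0.25 ng/mL TGF-beta1 (stock added) for 5 hr at 37 C. Viability was read in the same wells by CellTiter-Glo luminescence after 30 min at room temperature.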

Assay [14] in a line: qHTS assay to identify small molecule agonists of the TGF-beta/Smad signaling pathway - cell viability counter screen (AID 1346829). Note: top concentration of the series differs between compounds; nearly all actives have a fitted effect of over 45% in size. Put shortly:
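Here the cytotoxicity of library compounds is measured in SBE-bla HEK 293T cells treated for 5 hr, using CellTiter-Glo added to wells already read for the beta-lactamase reporter.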

Assay [15] is described as follows: Caspase-3/7 induction in CHO-K1 cells by small molecules, qHTS cell viability counter screen (AID 1346979). Note: potency is the fitted concentration of half-maximal effect; nearly all actives have a fitted effect of over 35% in size. Put shortly: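 CellTiter-Fluor viability check, qHTS format: wild-type CHO-K1, 16hr compound treatment, 1hr reagent incubation, fluorescence read.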
Assay [16] is described as follows: qHTS assay to identify small molecule antagonists of the estrogen related receptor (ERR) signaling pathway from Tox21 library - cell viability counter screen (AID 1224834). Note: nearly all actives have a fitted effect of over 30% in size. Note: potency is the fitted concentration of half-maximal effect. The gist of the method:
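In this quantitative HTS format, ERR cells receive compounds in DMSO and are incubated for 17.5 h at 37 C. Live-cell protease activity is then detected with CellTiter-Fluor.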

Assay [17] addresses Luciferin 4-monooxygenase (Photinus pyralis) (UniProt P08659). Kind of assay: qHTS assay to identify small molecule inhibitors of firefly luciferase (AID 1224835). Note: series mostly up to about 120 µM; nearly all actives have a fitted effect of over 25% in size. Put shortly:
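Biochemical qHTS: compounds run as interplate titrations against purified firefly enzyme, with D-luciferin and ATP each at its KM concentration. Light output recorded by CCD imaging.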

For assay [18], the target named is Estrogen receptor (Homo sapiens) (UniProt P03372). Kind of assay: qHTS assay to identify small molecule agonists of the estrogen receptor alpha (ER-alpha) signaling pathway in the presence of an antagonist (AID 1259383; calls by dose curve; note: top concentration of the series differs between compounds; nearly all actives have a fitted effect of over 15% in size). Put shortly:
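ER-alpha agonism measured under antagonist challenge: 10.0nM ICI-182,780 (final) plus compound, 15 concentrations, 22hr, VM7Luc4E2 ERE-luciferase cells. Read by luminescence.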

Assay [19] concerns the target Nuclear receptor subfamily 1 group I member 2 (Homo sapiens) (UniProt O75469). Kind of assay: Human pregnane X receptor (PXR) small molecule agonists, qHTS assay (AID 1346982). Note: nearly all actives have a fitted effect of over 35% in size. Note: potency is the fitted concentration of half-maximal effect. The gist of the method: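 After plating in 5% charcoal-stripped FBS and a 5 hr rest, PXR-Luc HepG2 cells received compounds in DMSO. Following 24 hr at 37 C, ONE-Glo was added and light output read.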

Assay [20] addresses Cytochrome P450 2C9 (Homo sapiens) (UniProt P11712). Kind of assay: Cytochrome P450 Family 2 Subfamily C Member 9 (CYP2C9) small molecule antagonists: luciferase reporter qHTS assay (AID 1671198). Note: nearly all actives have a fitted effect of over 50% in size. Note: potency is the fitted concentration of half-maximal effect. The gist of the method:
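P450-Glo proluciferin substrate with CYP2C9 enzyme; 10 min RT preincubation, then NADPH regeneration 1 h at 37C; luciferin detection reagent 20 min RT, luminescence in relative luminescence units.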
(In a reporter assay the amount or activity of a reporter protein is the signal.)

Unmarked numbers belong to inactive results. Results filed as inconclusive are left out. Active and inactive are the calls of the source. Unless noted, calls come from the whole dose curve; as a rule, active = well fitted curve in the direction sought with a large enough effect in the repeat runs; inconclusive = weak or mixed curves; inactive = no such curve, though single readings can be large; an effect the other way counts as inactive or inconclusive.

Sequence of Cytochrome P450 2C9 (Homo sapiens) (P11712 whole entry, looked up): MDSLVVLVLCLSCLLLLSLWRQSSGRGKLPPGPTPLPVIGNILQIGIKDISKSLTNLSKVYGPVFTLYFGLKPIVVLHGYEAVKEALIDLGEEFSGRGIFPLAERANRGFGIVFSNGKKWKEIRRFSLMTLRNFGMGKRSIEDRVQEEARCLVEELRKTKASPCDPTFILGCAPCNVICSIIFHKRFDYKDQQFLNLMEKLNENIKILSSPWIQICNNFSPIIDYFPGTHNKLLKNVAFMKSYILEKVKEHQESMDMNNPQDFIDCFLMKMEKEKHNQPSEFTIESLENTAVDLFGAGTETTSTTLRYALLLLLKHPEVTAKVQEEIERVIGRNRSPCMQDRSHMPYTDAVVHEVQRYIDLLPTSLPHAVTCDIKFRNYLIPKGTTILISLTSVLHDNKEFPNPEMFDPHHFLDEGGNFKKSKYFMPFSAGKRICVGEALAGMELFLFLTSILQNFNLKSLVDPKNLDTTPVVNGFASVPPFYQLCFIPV
Sequence of Nuclear receptor subfamily 1 group I member 2 (Homo sapiens) (O75469 whole entry, looked up): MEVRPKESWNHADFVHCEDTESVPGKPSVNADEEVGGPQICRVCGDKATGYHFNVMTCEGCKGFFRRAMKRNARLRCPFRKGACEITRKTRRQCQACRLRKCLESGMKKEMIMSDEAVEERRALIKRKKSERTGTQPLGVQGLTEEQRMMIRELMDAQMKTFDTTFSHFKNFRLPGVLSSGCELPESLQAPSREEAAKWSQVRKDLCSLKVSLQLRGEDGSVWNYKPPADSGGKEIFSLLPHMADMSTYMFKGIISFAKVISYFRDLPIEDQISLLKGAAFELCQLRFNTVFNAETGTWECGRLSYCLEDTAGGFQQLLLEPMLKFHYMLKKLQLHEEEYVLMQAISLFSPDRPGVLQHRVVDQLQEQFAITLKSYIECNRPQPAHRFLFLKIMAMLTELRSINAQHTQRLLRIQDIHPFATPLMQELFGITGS
Sequence of Estrogen receptor (Homo sapiens) (P03372 whole entry, looked up): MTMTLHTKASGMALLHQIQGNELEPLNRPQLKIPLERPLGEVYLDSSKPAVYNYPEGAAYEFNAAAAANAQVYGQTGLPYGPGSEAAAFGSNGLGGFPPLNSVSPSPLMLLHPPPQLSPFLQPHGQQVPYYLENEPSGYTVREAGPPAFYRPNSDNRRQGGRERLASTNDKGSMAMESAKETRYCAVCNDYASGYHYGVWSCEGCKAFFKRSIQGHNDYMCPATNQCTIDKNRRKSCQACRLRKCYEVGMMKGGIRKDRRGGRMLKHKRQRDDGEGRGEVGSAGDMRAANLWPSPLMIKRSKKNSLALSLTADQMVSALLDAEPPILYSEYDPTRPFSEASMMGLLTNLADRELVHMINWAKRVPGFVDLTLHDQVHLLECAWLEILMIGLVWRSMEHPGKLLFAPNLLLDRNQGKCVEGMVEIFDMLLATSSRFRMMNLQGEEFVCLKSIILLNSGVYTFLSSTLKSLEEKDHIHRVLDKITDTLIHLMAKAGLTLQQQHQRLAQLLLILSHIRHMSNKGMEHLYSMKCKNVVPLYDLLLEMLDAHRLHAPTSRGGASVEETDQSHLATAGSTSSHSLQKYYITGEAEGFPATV
Sequence of Luciferin 4-monooxygenase (Photinus pyralis) (P08659 whole entry, looked up): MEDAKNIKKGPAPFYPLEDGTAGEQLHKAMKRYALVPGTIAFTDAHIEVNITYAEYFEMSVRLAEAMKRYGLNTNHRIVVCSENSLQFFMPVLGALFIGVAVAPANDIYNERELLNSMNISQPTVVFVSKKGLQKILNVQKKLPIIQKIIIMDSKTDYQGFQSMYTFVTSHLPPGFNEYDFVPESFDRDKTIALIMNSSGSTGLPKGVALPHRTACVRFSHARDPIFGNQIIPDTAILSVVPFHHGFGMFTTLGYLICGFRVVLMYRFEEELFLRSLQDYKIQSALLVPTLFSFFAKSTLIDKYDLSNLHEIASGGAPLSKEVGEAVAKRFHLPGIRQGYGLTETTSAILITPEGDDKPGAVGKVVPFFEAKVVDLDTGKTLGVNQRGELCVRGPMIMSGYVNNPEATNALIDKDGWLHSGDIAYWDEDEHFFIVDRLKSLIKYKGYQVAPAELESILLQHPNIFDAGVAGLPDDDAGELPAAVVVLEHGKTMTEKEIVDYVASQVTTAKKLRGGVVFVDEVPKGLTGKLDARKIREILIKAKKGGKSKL

In the case of `C[C@]12CC[C@@H](O)C[C@@H]1CC[C@@H]1[C@@H]2CC[C@]2(C)C(=O)CC[C@@H]12`, the Potency entry in [1], in [2], in assay [3], in [4], in assay [6] and in assay [7] was “inactive” each time. The Potency result in [8], in [9], in assay [10], in assay [11], in [12] and in [13] was “inactive” in each case. Moreover, the Potency in assay [5] was 24.5 µM (active); in [15], 61.1 µM (active). Also, the compound was classed as inactive in assay [14].

`CC(c1ccccc1)(c1ccc(O)cc1)c1ccc(O)cc1`: the Potency was 61.1 µM (active) in assay [16]; 43.6 µM (active) in assay [5]; 38.9 µM (active) in [6]; 43.6 µM (active) in assay [7]; 68.6 µM (active) in [10]; 68.6 µM (active) in [15]. Also, the Potency in [19] is 17.2 µM (active); in [20] it was 8.94 µM (active). In addition, the Potency entry in assay [17], in assay [2], in assay [3], in assay [4], in [8] and in [9] was “inactive” throughout. The Potency entry in [12] and in [13] was “inactive” throughout. For the same compound, the outcome in assay [18] and in [14] was inactive.

As to `COc1ccc(C(c2ccc(OC)cc2)C(Cl)(Cl)Cl)cc1`, the Potency entry in [1], in [16], in [2], in [3], in [6] and in [7] was “inactive” throughout. For the same compound, the Potency result in assay [10] and in assay [13] was “inactive” each time. For the same compound, the Potency in assay [5] is 48.7 µM (active); in assay [15], 60.8 µM (active); in assay [19] it was 17.1 µM (active); in [20], 1.82 µM (active). For the same compound, the outcome in [18] and in assay [14] was inactive.

`O=C(Nc1ccccc1-c1ccc(Cl)cc1)c1cccnc1Cl`: the Potency entry in [1], in assay [2], in assay [3], in [4], in assay [9] and in assay [10] was “inactive” each time. Also, the Potency entry in assay [11], in assay [12] and in assay [20] was “inactive” throughout. Moreover, the Potency in assay [6] was 46.3 µM (active); in [7], 46.3 µM (active); in [8] it was 46.3 µM (active); in [19] it was 10.3 µM (active). Also, the outcome in [18] was inactive.

In the case of `ClC(Cl)=C(c1ccc(Cl)cc1)c1ccccc1Cl`, the Potency result in assay [1], in assay [16], in [17], in assay [2], in assay [3] and in assay [4] was “inactive” each time. The Potency result in assay [9], in assay [10], in assay [11], in [12] and in assay [13] was “inactive” throughout. For the same compound, the outcome in assay [18] and in assay [14] was inactive. The Potency in assay [19] is 30.6 µM (active); in assay [20] it was 25.2 µM (active).

In the case of `Cc1nnc2n1-c1sc(CCc3ccc(CC(C)C)cc3)cc1C(c1ccccc1Cl)=NC2C` (configuration not stated), the Potency is 26.6 µM (active) in assay [16]; 9.52 µM (active) in assay [5]; 29.8 µM (active) in [15]; 4.22 µM (active) in assay [19]; 27.5 µM (active) in assay [20]. In addition, the Potency result in assay [17], in assay [8] and in assay [11] was “inactive” each time. Also, the result in assay [18] was inactive.

`COc1cc(OC)c(OC)cc1C=O`: the Potency entry in assay [1], in [16], in assay [17], in assay [2], in assay [3] and in assay [4] was “inactive” throughout. Also, the Potency entry in assay [5], in assay [6], in assay [7], in [8], in assay [9] and in [12] was “inactive” each time. The Potency entry in [13] and in [19] was “inactive” each time. The Potency in [11] was 47.1 µM (active). The outcome in assay [18] and in [14] was inactive.
